AMA1-RON2 inh = disrupts binding of P. falciparum AMA1 to RON2; Potency, µM (titrated, usually from 58.2 µM), without a hit: at the top dose activity change, negative = inhibition, hits mostly inhibitors; AlphaScreen AMA1-biotinylated RON2 peptide binding; AID 720542; 360,000 compounds, 0.2% hits;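 further: 0% = vehicle wells and -100% = peptide control; nearly all actives have a fitted effect of over 45% in size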
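AMA1 (3D7) with his tag at 25 nM final met compounds first, then biotinylated RON2 peptide at 25 nM; detection used donor plus acceptor beads, 10 µg/mL apiece, read by AlphaScreen after 30 min at room temperature.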
Pf growth 96h = P. falciparum growth inhibition at 96 hour, primary screen for plastid delayed-death inhibitors; 320,000 compounds, 6.9% hits; Potency, µM (series often up to 28.7 µM), inactives show at the highest dose activity change, negative = inhibition, actives largely listed as inhibitors; P. falciparum luciferase reporter growth, 96 h
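Parasite growth measured via integrated firefly luciferase reporter in P. falciparum. Infected erythrocytes at 2% hematocrit, 0.05% parasitemia final were treated 96 hours at 37 C under 5% CO2, and luminescence was read.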
HCV inh = HCV inhibition; Huh7.5.1 HCVcc-Cre infection, luciferase reporter, 44 h; Potency, µM (highest dose often 41.8 µM), for inactives: at the top dose activity change, negative = inhibition, actives largely listed as inhibitors; 340,000 compounds, 3.4% hits
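Seed cells (1,000/well) for 4 h; treat with compound and infect with HCVcc-Cre, moi about 0.5. Incubate 44 h, then detect luciferase activity.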
Pf growth 48h = inhibits P. falciparum growth in the first generation, 48 h. AID 504832. P. falciparum luciferase growth in erythrocytes, 48 h. 310,000 compounds, 5.9% hits. Potency, µM (doses to about 28.7 µM), for the others: at the top dose activity change, negative = inhibition, most hits filed as inhibitors
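Firefly luciferase activity from engineered P. falciparum reports growth; inhibitors lower the luminescent signal. Cultures contained 2% hematocrit erythrocytes at 0.1% final parasitemia.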
Starred values were filed as active, the others as inactive; ? = inconclusive; / = not tested or not shown; [ ] = remark or other dose. In the library only some 11% were active in any assay of this set; here they are far more common. The call rests on the fitted dose curve; in most records, active means well fitted curve in the direction sought with a large enough effect; inconclusive means small, poorly fitted or top-dose-only effect, or another doubt; inactive means no such curve, though single readings can be large; an effect the other way counts as inactive or inconclusive. Unless noted, on the % scale 0 is the no-effect control and ±100 the full control effect; potency means the concentration at half of the fitted maximal effect.

SMILES	AMA1-RON2 inh	Pf growth 96h	HCV inh	Pf growth 48h
COc1cccc(/C=N/Nc2ncnc(Cl)c2N)c1O	-19%	2.6µM*	5.6µM*	1.7µM*
O=C(Nc1ccccc1)c1cccc(S(=O)(=O)N2CCCCC2)c1	15%	?	3%	1%
CCCCN(C(=S)Nc1cccc(C)c1C)c1c(N)n(CCC)c(=O)[nH]c1=O	0%	9%	2%	4%
O=C(NCCC1CCCCN1S(=O)(=O)c1ccc(F)cc1)C(=O)Nc1ccccc1 (stereo unspecified)	-6%	?	-28%	-26%
COC(=O)c1c(NC(=O)Cc2ccccc2)sc(C)c1C	12%	4%	?	/
CCOC(=O)CNC(=O)CSc1ncnc2c1cnn2-c1ccc(C)cc1	-8%	8.3µM*	17%	15%
Nc1nc(SCc2ccc(Cl)cc2Cl)nc2nc3c(cc12)CCCC3	-10%	13µM*	8.9µM*	8.3µM*
CCC/C=C(\CCC)C(NS(=O)(=O)c1cccc2cccnc12)c1ccc(C(=O)OC)cc1 (stereo unspecified)	-1%	13µM*	4%[8.37 µM]	?
Cc1ccc(S(=O)(=O)N2CCCC(c3nnc4n3-c3ccccc3SC4)C2)cc1 (stereo unspecified)	-3%	13µM*	-30%	0%
N#Cc1ccc(OCC(=O)N2CCN(c3ccc(C(F)(F)F)cn3)CC2)cc1	4%	4.1µM*	15%	?
S=C(NCC1CCCO1)c1ccc(Br)cc1 (stereo unspecified)	8%	-6%	-17%	8%
CCOC(=O)c1ccc(N2C(=O)C(CC(N)=O)N(CCc3ccc(OC)c(OC)c3)C2=S)cc1 (stereo unspecified)	0%	60%	6%	15µM*
[O-]/C(=C(\C(=S)Nc1ccccc1F)[n+]1ccccc1)c1ccc(-c2ccccc2)cc1	19%	-8%	25%	0%
O=C1CC(N2CCOCC2)C(=O)N1Cc1ccc(N2CCCC2=O)cc1 (stereo unspecified)	13%	173%	6%	/
CC(Oc1ccc(F)cc1)C(=O)Nc1sc2c(c1C(=O)NCc1cccnc1)CCCC2 (stereo unspecified)	-13%	6.6µM*	2.5µM*	8.3µM*
CCC/C=C(\CCC)C(NC(=O)OCC(C)C)c1ccc(C(=O)OC)cc1 (stereo unspecified)	19%	?	-16%[8.37 µM]	?
COc1ccc2c(c1)CC=C1C2CCC2(C)C(=O)C(=NO)CC12 (stereo unspecified)	6%	/	-15%	/
CCN(CC)CCNC(=O)C1(O)c2cc(Br)ccc2NC(=O)N1c1ccccc1 (stereo unspecified)	12%	2.6µM*	4%	-3%[0.00184 µM]
CN(Cc1ccccc1)Cc1nc2c(c(=O)n(C)c(=O)n2C)n1Cc1ccc(F)cc1	-3%	12µM*	-18%	12µM*
COC(=O)[C@@]1(Cc2ccc(F)cc2)[C@H]2c3cc(C(=O)N(C)C)n(Cc4ccc(C)c(F)c4F)c3C[C@H]2CN1C(=O)c1ccccc1	-16%	/	/	/
Cc1ccc(C(=O)Nc2ccc(S(=O)(=O)N3CCOCC3)cc2)cc1	0%	?	-5%	?
COc1ccc(NC(=O)c2ccc(-c3ccccc3)cc2)cc1NS(=O)(=O)c1ccc(F)cc1	-6%	?	4µM*	?
COC(=O)c1ccc(CS(=O)(=O)c2ccc(F)cc2)o1	0%	5.2µM*	6%	-5%
c1ccc(CN2CC[C@@H](Nc3nccn4ccnc34)C2)cc1	66%	/	/	/
COc1cccc(CCNS(=O)(=O)CCNC(=O)c2cccc(OC)c2)c1	-9%	14%	-6%	31%
NC(=O)c1nn(CC(=O)Nc2cccc(S(=O)(=O)N3CCCC3)c2)c(=O)c2ccccc12	9%	?	11µM*	?
O=C(NCC1CCCO1)C1CCN(C2CCN(C(=O)CC3CCCC3)CC2)CC1 (stereo unspecified)	-15%	?	1%	-21%
Cn1c(NCc2ccco2)nc2c1c(=O)n(Cc1ccc(Cl)cc1Cl)c(=O)n2C	-2%	/	-27%	-24%

Source: PubChem
